# Results reported in PubChem BioAssay AID1851 (National Center for Advancing Translational Sciences (NCATS), 2009).
# The whole screen tested about 16,000 compounds, of which about 2,600 (16%) were called active. Inconclusive results (about 20%) are left out. The list is a sample of the results. Values without a mark were called inactive. Calls follow the shape of the dose curve; as a rule, active = well fitted curve in the direction sought with a large enough effect; inconclusive = small, poorly fitted or top-dose-only effect, or effect the other way; inactive = no such curve, though single readings can be large or run the other way.
# Target: Cytochrome P450 2D6 (Homo sapiens) (UniProt P10635)
# Experiment: Cytochrome panel assay with activity outcomes
# Settings: recombinant CYP, pro-luciferin dealkylation, luminescence, p450-cyp2d6; series mostly up to 57.1 µM; activity, negative = inhibition: at the top concentration
# % is scaled to controls: 0 for no effect and ±100 for the full control effect.
# Sequence of Cytochrome P450 2D6 (Homo sapiens) (P10635 whole entry, looked up): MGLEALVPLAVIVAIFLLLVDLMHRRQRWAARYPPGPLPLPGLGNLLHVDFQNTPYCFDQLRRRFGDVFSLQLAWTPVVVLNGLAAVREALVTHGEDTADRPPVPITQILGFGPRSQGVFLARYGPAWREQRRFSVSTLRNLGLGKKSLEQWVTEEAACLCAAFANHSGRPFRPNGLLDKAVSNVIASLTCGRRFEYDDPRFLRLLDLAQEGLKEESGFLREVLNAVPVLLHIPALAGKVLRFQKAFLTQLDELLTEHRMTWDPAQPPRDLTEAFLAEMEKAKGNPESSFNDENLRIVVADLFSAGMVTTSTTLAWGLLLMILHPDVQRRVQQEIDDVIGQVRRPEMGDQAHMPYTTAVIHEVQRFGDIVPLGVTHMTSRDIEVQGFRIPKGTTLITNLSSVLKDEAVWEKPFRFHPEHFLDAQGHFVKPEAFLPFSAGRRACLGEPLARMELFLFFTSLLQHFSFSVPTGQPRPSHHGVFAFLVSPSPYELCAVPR
Structure (SMILES),AC50,"activity, negative = inhibition"
COc1ccc(/C=C(/C(=O)Nc2ccccc2C(=O)NC(C)C)c2ccccc2)cc1,–,-25.8%
COC(=O)[C@H](C)[C@H]1C[C@]1(C)[C@H](NC(=O)OCc1ccccc1)c1ccccc1,–,5.73%
CN1CCN(c2ccncc2S(=O)(=O)N2CCN(C)CC2)CC1,–,0.642% [at 11.4 µM]
O=S1(=O)C=C(N2CCOCC2)c2ccccc21,–,-18.5%
CCOC(=O)c1cnn(CCOC(=O)C(C)(C)C)c1NC(=O)C(C)(C)C,–,-4.94%
CCCc1nnc(SCC(=O)N2CCCC(C)C2)n1CC1CCCO1 (stereo unspecified),inactive,–
O=C(Oc1ccc2c(c1)CN(Cc1ccccc1)CO2)c1ccccc1,0.501 µM (active),–
CC(=O)Nc1ccc(NC(=O)CSc2ncnn2-c2ccccc2)cc1,–,-21.7%
O=C(c1ccco1)N1CCC2(CCN(Cc3ccccc3)CC2)CC1,3.98 µM (active),–
Cn1c2c(c(=O)n(C)c1=O)[C@@H]1c3c(ccc4ccccc34)OC[C@@H]1CO2,–,-7.85%
CCOC(=O)/C(C#N)=C\N(C)C,–,0.62%
Cc1cc(C)c(S(=O)(=O)N2CCN(c3ccc([N+](=O)[O-])c(NCC4CCCO4)c3)CC2)c(C)c1 (stereo unspecified),–,-0.0104%
COc1ccc2oc(=O)c(NC(=O)C3CCCCC3)cc2c1,–,21.2%
CN(Cc1ccco1)c1ncnc2ccc(-c3ccccc3C#N)cc12,15.8 µM (active),–
COc1ccc(C[C@@](C)(N)C(=O)O)cc1OC,–,1.3% [at 25.6 µM]
COc1cc(COc2cc(N)c(Cl)cc2C(=O)CCC2CCN(CCNS(C)(=O)=O)CC2)cc(OC)c1,0.794 µM (active),–
O=C(c1ccccc1)c1ccc2nc(-c3ccc(NC(=O)c4ccccc4F)cc3)[nH]c2c1,–,-12.1%
O=c1c(-c2ccccc2)nc2cncnc2n1Cc1ccccc1Cl,–,-6.57%
CCCCOc1cc(C[C@@H]2CNC(=O)N2)ccc1OC,–,4.47%
CCNC(=S)NNC(=O)c1cccc(Br)c1,–,1.21%
Cc1cccc(NC(=O)Cn2c(=O)n3nc(CCn4nc(C)cc4C)nc3c3ccccc32)c1,14.1 µM (active),–
O=c1n(CCCN2CCN(c3cccc(Cl)c3)CC2)nc2ccccn12,–,-11%

Structure (SMILES),AC50,"activity, negative = inhibition"
Cc1cc(C(=O)N[C@H](c2ccccc2)[C@@]2(C)C[C@@H]2[C@@H](C)C(=O)Nc2ccc3ccccc3c2)n(C)n1,0.0398 µM (active),–
Cc1ccc(C(=O)N(CN2CCCC2=O)c2ccccc2)cc1C,–,-0.523%
CN(C)CCCn1cc(C2=C(c3c[nH]c4ccccc34)C(=O)NC2=O)c2ccccc21,–,-1.97%
CCN1C(=O)[C@H]2[C@H]3[C@H](O)[C@H](O)C/C(=N/OCC(C)C)[C@@H]3CC[C@@H]2C1=O,–,8.5% [at 11.4 µM]
Cc1ccc(C(=O)N/C(=C\c2ccc([N+](=O)[O-])cc2)C(=O)NCCc2ccccc2)cc1,–,-2.99%
CCOC(=O)C1CCCN(c2ncnc3c2cnn3-c2ccc(Cl)cc2)C1 (stereo unspecified),–,-5.44%
O=C(Nc1cccn(Cc2ccc(F)cc2)c1=O)NC1CCCCC1,–,-13.3%
C=CC[C@@H]1C=C[C@@H](O/N=C\[C@@H](OC)[C@H](C)/C=C\CC(=O)OC)[C@@H](CO)O1,–,4.18% [at 11.4 µM]
O=c1c(-c2cccc(F)c2)nc2cncnc2n1Cc1ccccc1Cl,–,-3.25%
O=C(O)[C@H](Cc1ccc(O)c([N+](=O)[O-])c1)N1C(=O)c2ccccc2C1=O,–,6.61% [at 11.4 µM]
CC(=O)N1CC(=O)N(OCc2ccccc2)C1c1ccc(Cl)cc1Cl (stereo unspecified),–,0.615%
COc1ccc(Oc2ncc3ncc(=O)n(C4CC4)c3n2)cc1,–,-5.49%
C/C(CC(=O)NCc1ccco1)=N\NC(=O)Cc1ccccc1,–,0.914%
Cc1ccc(OCCCC(=O)NCc2ccco2)cc1,–,7.23%
CC1=C(CC(=O)O)c2cc(F)ccc2/C1=C\c1ccc(S(C)(=O)=O)cc1,–,8.35%
CN(CCc1ccc(Cl)c(Cl)c1)CCN1CCCCCC1,0.126 µM (active),–
Cc1cccc2nc(C(F)(F)F)nc(=O)n12,–,37.5%
CC(=O)Nc1sc2c(c1C(N)=O)CCCC2,–,-10.9%
Cc1ccc(S(=O)(=O)NCc2cccc([N+](=O)[O-])c2)cc1,–,1.17% [at 11.4 µM]
OC(Cc1nc2ccccc2[nH]1)c1ccccc1Cl (stereo unspecified),1.12 µM (active),–
CC(C)(N)C(=O)N[C@@H]1C(=O)N2[C@@H]1SC(C)(C)[C@H]2C(=O)O,–,5.23% [at 11.4 µM]
CCC(=O)N(C)/C=C1\Sc2ccccc2C1=O,–,-4.29%

Structure (SMILES),AC50,"activity, negative = inhibition"
N=C1CCC[C@@H]1C(=S)SCCC(N)=O,–,0.37% [at 11.4 µM]
O=C(NCC1COc2ccccc2O1)C1CCN(S(=O)(=O)c2cccc3nsnc23)CC1 (stereo unspecified),3.55 µM (active),–
CCOc1ccc(OCCOc2ncnc3ccccc23)cc1,–,-9.19%
N[C@H](C(=O)O)c1ccc(C(=O)O)cc1,–,3.45%
CCNc1ncc2nc(-c3cccs3)c(=O)n(C)c2n1,–,6.42%
O=C(Nc1cccc(F)c1)N1CCC2(CC1)CCN(C(=O)c1cnccn1)CC2,–,-1.26%
O=C(Nc1cccc(F)c1)Nc1ccccn1,–,-28.3%
CC(=O)OC[C@@H]1O[C@H](C/C=N\O[C@@H](C)CN2CCCc3nc(C)c(C)cc32)C=C[C@@H]1OC(C)=O,3.16 µM (active),–
COc1ccc(C(=O)N/N=C2/C(=O)c3c(C)cc(C)cc3CC2(C)C)cc1,–,-4.67% [at 11.4 µM]
CCOc1cc(NC(=O)c2ccccc2[N+](=O)[O-])c(OCC)cc1NC(=O)CC(C)C,–,16.4%
COC(=O)NCC(c1cccnc1)N1CCN(c2ccccc2OC)CC1 (stereo unspecified),–,-15.4%
COc1cc(/C=N/NC(=O)c2cccnc2)ccc1OC(=O)c1ccc2c(c1)OCO2,–,10.4%
O=C(c1cc2sccc2n1Cc1ccccc1)N1CCN(c2nc3ccccc3s2)CC1,–,-20.2%
CCN(c1ccc(NC(=O)COC(=O)c2ccc3ccccc3n2)cc1)C(C)C,–,-23.3%
Cc1ccc(CNC(=O)C2CCCN2C(=O)NCc2ccccc2)cc1 (stereo unspecified),–,-6.14%
CCCCN1C(=O)CC(Sc2ccccc2C(=O)O)C1=O (stereo unspecified),–,6.44%
CC(=O)Nc1ccc(C2=NN(CC#N)C(=O)SC2)cc1,–,-16.9%
N#Cc1cccc(NC(=O)N2CCC3(CC2)CCN(C(=O)c2cccc(F)c2)CC3)c1,–,-13.4%
O=c1c(-c2ccccc2)nc2cnc(N3CCOCC3)nc2n1C[C@H]1CCCO1,–,-6.63%
Oc1ccccc1C1Nc2cccc3cccc(c23)N1,10 µM (active),–
CC1(C)OC[C@@H]2O[C@H](n3cnc4c(N)nc(Cl)nc43)[C@@H](OS(C)(=O)=O)[C@@H]2O1,–,8.22% [at 11.4 µM]
COC(=O)CN(c1ccccn1)S(=O)(=O)c1ccccc1,–,9.48%

Structure (SMILES),AC50,"activity, negative = inhibition"
Cc1ccc(N2C(=O)CSC2c2cccnc2)cc1F (stereo unspecified),–,-6.23%
COc1cc(C)ccc1OCCOc1cc(C)ccc1Cl,–,-13.3%
Cc1ccc2nc(SCC(=O)Nc3nnc(SCC(N)=O)s3)[nH]c2c1,–,-2.41%
COc1ccc(-c2nc3cnc(N4CCNCC4)nc3n(C3CC3)c2=O)cc1,–,1.04%
COc1ccc(C(=O)Nc2cc(OC)cc(OC)c2)cc1,7.08 µM (active),–
CN(C)CCN1C(=O)C(O)=C(C(=O)c2cc3ccccc3o2)C1c1ccccn1 (stereo unspecified),–,7.71%
O=C1CCCC=C1[C@@H](O)COCc1ccccc1,–,-20.2% [at 11.4 µM]
CCNc1ncc2nc(-c3cn(C)c4ccccc34)c(=O)n(Cc3cccc(OC)c3)c2n1,–,-1.84%
Nc1cc(-c2nn[nH]n2)ccc1F,–,-3.01%
CC(=O)OCc1c(C(F)(F)F)nn(C)c1Sc1ccccc1,–,-12.7%
COc1ccccc1CN1CC[C@@]2(CCCN(S(C)(=O)=O)C2)C1,0.316 µM (active),–
CC(C)(Oc1ccc(-c2cccc3ccccc23)cc1)C(=O)O,–,11.3% [at 11.4 µM]
CCCCCCCCCCCCC/C=C\[C@@H](O)[C@@H](N)CO,15.8 µM (active),–
CC(=O)[C@H]1CC[C@H]2[C@@H]3C=CC4=CC(=O)CC[C@@]4(C)[C@H]3CC[C@]12C,–,-2.12% [at 25.6 µM]
O=C(CCNS(=O)(=O)c1cccs1)N1CCCCCC1,–,-1.94%
O=C(Nc1nnc(C2CC2)s1)c1ccncc1,–,-18.1%
COc1cc(C)ccc1OCCCOc1ccccc1Cl,–,7.23%
COc1ccc2c(c1[N+](=O)[O-])CCC/C2=N/OC(=O)c1ccccc1SC,–,-3.18%
CC(C)NC(=O)N1CC2(CCN(C(=O)c3cc(C(F)(F)F)cc(C(F)(F)F)c3)CC2)C1,0.251 µM (active),–
Cc1cc(NC(=O)Nc2ccc(F)cc2)no1,inactive,–
Cc1cccc(N(CC(=O)NC2CCCC2)C(=O)c2cc3cc4cccc(C)c4nc3s2)c1C,–,-13%
CCOC(=O)c1c(NC(=O)Cn2cc([N+](=O)[O-])cn2)sc2c1CCC2,–,-8.46%

Structure (SMILES),AC50,"activity, negative = inhibition"
Cc1nn(Cc2ccc(Cl)cc2Cl)c(C)c1NC(=O)c1sc2ccccc2c1Cl,–,-13%
CC1(C)CC(=O)C(C=NCCN2CCN(C(=S)Nc3ccc(F)cc3)CC2)=C(O)C1,–,-0.562%
CCCCc1c(O)nc(SCCN(C)C)n(-c2ccccc2)c1=O,–,-18.2%
c1ccc2c(CC3=NCCN3)cccc2c1,7.94 µM (active),–
CCOC(=O)c1cnn(-c2cc(Oc3ccccc3)ncn2)c1N,–,-6.66%
O=C(NCCCN1CCN(C2CCCCC2)CC1)Nc1ccccc1C(F)(F)F,5.01 µM (active),–
CN1c2ccccc2Oc2c(c(=O)n(C)c(=O)n2C)C1c1cccc([N+](=O)[O-])c1 (stereo unspecified),–,14.5%
CCn1c(SCc2ccc(Cl)cc2Cl)nc2nc3c(cc2c1=O)CCCC3,1.26 µM (active),–
CC(C)Sc1cc(N2CCCC2)nc(-c2ccc(F)cc2)n1,–,-3.37%
Cc1nc2ccccc2nc(C)c1=NO,–,-17.1%
COCCNc1ncnc2ccc(-c3ccc(C(=O)N(C)C)cc3)cc12,–,0.335%
Cc1noc(C)c1-c1nccc(N2CCOCC2)n1,–,7.41%
CCOC(=O)C1=C(C)NC2=C(C(=O)C(C(=O)OCC)C(c3ccc(OC)cc3)C2)C1c1ccccn1 (stereo unspecified),–,-8.45%
CC(=O)NC1=NN(c2ccccc2)C(=O)C1,–,22.6%
CCn1cc(C(=O)O)c(=O)c2cc(F)c(N3CCNCC3)nc21,–,6.39% [at 25.6 µM]
CSC1=C(C#N)C(c2ccccc2Cl)C2=C(N1)c1ccccc1C2=O (stereo unspecified),–,-20.8%
CS(=O)(=O)c1cnc2c(-c3ccc(F)cc3)cnn2c1N,–,0.896%
O=C(O)[C@@H]1CCCN1Cc1ccc2c(c1)OCO2,–,7.95% [at 11.4 µM]
